# Test results reported in PubChem BioAssay (NCATS).
# Results filed as inconclusive are left out. The source made the active and inactive calls. The call rests on the fitted dose curve; in most records, active means well fitted activation curve with a large enough effect in the repeat runs; inconclusive means weak or mixed curves; inactive means flat fitted curve, though single readings scatter.
# Assay: qHTS assay for small molecule agonists of the antioxidant response element (ARE) signaling pathway measured by Nrf2-dependant transcriptional activity (AID 720636); on activation: % of control where 0% means no effect
# Conditions: ARE-luc HepG2, Nrf2 luciferase reporter, 16 h; series mostly up to 92.4 µM; activation: at the top concentration
# Excerpt: National Center for Advancing Translational Sciences [NCATS] NIH Chemical Genomics Center [NCGC] U.S. Environmental Protection Agency [EPA] National Institutes of Environmental Health Sciences [NIEHS] National Toxicology Program [NTP] Assay Overview: The antioxidant response element (ARE) signaling pathway plays an important role in the cellular anti-oxidant defense. Exposure to stressors which are exogenous like ionizing radiations, chemicals, U-V light, and endogenous like cell signaling, metabolic processes or inflammation, reactive oxygen species (ROS), can induce oxidative stress in the cells. Oxidative stress has been implicated in the pathogenesis of a variety of diseases ranging from cancer to neurodegeneration. ARE-luc HepG2 cell line (Simmons et al., Current Chemical Genomics, 5:1-12, 2011) has been used for identifying the chemicals that induce oxidative stress. The cell line has an Nrf2-responsive luciferase reporter gene that has been engineered to measure Nrf2-dependant transcriptional activity.
# Assay Protocol Summary: For measuring ARE induction; 2,000 ARE-luc HepG2 cells in 5 uL of assay medium containing 1% dialyzed FBS per well were dispensed into white wall/solid bottom 1536-well plates using a Flying Reagent Dispenser (FRD) (Aurora Discovery). The assay plates were incubated for 6 hr at 37 C to allow cell attachment to the well bottom, followed by the transfer of 23 nL compound or DMSO vehicle by a pin tool (Kalypsys). The plates were incubated for 16 hr at 37 C and 5% CO2, followed by the addition of 5 uL of ONE-GloTM luciferase reagent (Promega) into each well using FRD. After 30 min room temperature incubation, plates were read on a ViewLux plate reader (PerkinElmer).
# Potency means the concentration at half of the fitted maximal effect.
Compound,activation,Potency
Cc1ccc(S(=O)(=O)Oc2ccc(N=Nc3ccc(-c4ccc(N=Nc5c(O)ccc6cc(S(=O)(=O)O)cc(S(=O)(=O)O)c56)c(C)c4)cc3C)cc2)cc1,-1.26% (inactive),
C=CC(=O)OCCOCCOC(=O)C=C,,66.8 µM (active)
Cc1cc(C(C)(C)CC(C)(C)C)ccc1OCCOCC[N+](C)(C)Cc1ccccc1,-4.08% (inactive),
CC1CCC(C(C)C)C(O)C1 (configuration not stated),0.339% (inactive),
Cc1cc(O)c(C(C)(C)C)cc1Sc1cc(C(C)(C)C)c(O)cc1C,,inactive
CCCCCCCC[N+](CCCCCCCC)(CCCCCCCC)CCCCCCCC,-5.32% (inactive),
CC1(C)CCC(C)(C)c2cc(C(=O)Nc3ccc(C(=O)O)cc3)ccc21,-0.261% (inactive),
CO[C@H]1/C=C/O[C@@]2(C)Oc3c(C)c(O)c4c(O)c(c5c(c4c3C2=O)NC2(CCN(CC(C)C)CC2)N=5)=NC(=O)/C(C)=C\C=C\[C@H](C)[C@H](O)[C@@H](C)[C@@H](O)[C@@H](C)[C@H](OC(C)=O)[C@@H]1C,-1.19% (inactive),
CCC(C)Nc1ccc(NC(C)CC)cc1 (configuration not stated),-5.62% (inactive),
O=C(OCC(COC(=O)c1ccccc1)(COC(=O)c1ccccc1)COC(=O)c1ccccc1)c1ccccc1,-0.279% (inactive),
O=C1OC2(c3cc(Br)c(O)c(Br)c3Oc3c2cc(Br)c(O)c3Br)c2c(Cl)c(Cl)c(Cl)c(Cl)c21,-0.974% (inactive),
ClC1=C(Cl)C(Cl)(Cl)C(Cl)=C1Cl,,inactive
CNc1ccc(O)cc1,,37.6 µM (active)
O=Cc1ccc(Cl)c(Cl)c1,-0.682% (inactive),
CN1[C@H]2CC(OC(=O)[C@H](CO)c3ccccc3)C[C@H]1[C@H]1O[C@H]12 (some centres not stated),,inactive
CN(C)c1ccc(C2(c3ccc(N(C)C)cc3)OC(=O)c3cc(N(C)C)ccc32)cc1,-0.42% (inactive),
O=C(/C=C/c1ccc(O)c(O)c1)OC1C[C@](O)(C(=O)O)C[C@@H](O)[C@H]1O (some centres not stated),,inactive
C=C(C)c1ccccc1,-2.39% (inactive),
Cc1cccc(O)c1C,-0.867% (inactive),
CCCCCC/C(C=O)=C\c1ccccc1,-0.597% (inactive),
Cc1cc(Nc2ccc(O)cc2)ccc1N,0.299% (inactive),
O=C=Nc1ccc(Cc2ccc(N=C=O)cc2)cc1,,inactive
